# Reference: PubChem BioAssay (EPA / NIEHS)
# More than one record can exist for a structure, and the calls need not agree. Calls of active or inactive are those of the source. How the source made its calls: active means hit-call score of the fitted dose curve at least 0.9, where 1 is the maximum; inactive means score below 0.9.
# Tests used:
# Details in all cases: mRNA level, 48 h; actives raise or lower the signal
# [1] = read-out: CYP2C9 (gene 1559); assay: LTEA_HepaRG_CYP2C9: Life Technologies and Expression Analysis (LTEA) Assay for CYP2C9 using HepaRG (AID 2283484)
# How it was run: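 CYP2C9 transcript level, quantified by TaqMan qRT-PCR against three housekeeping genes, was fitted bidirectionally relative to 0.5% DMSO. HepaRG cultures were treated 48 h, in duplicate, at eight half-log concentrations topping at 100 uM.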
# [2] = read-out: CYP2E1 (gene 1571); assay: LTEA_HepaRG_CYP2E1: Life Technologies and Expression Analysis (LTEA) Assay for CYP2E1 using HepaRG (AID 2283485)
# How it was run: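 CYP2E1 transcript measured by Fluidigm qRT-PCR against three housekeeping genes in human HepaRG cells treated 48 h (top 100 uM, half-log steps, 0.5% DMSO vehicle). Gain or loss fitted relative to DMSO baseline.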
# [3] = read-out: CYP4A11 (gene 1579); assay: LTEA_HepaRG_CYP4A11: Life Technologies and Expression Analysis (LTEA) Assay for CYP4A11 using HepaRG (AID 2283486)
# How it was run: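 Differentiated HepaRG cells, serum-free induction medium, exposed 48 h in duplicate to 8-point half-log series from 100 uM in 0.5% DMSO. CYP4A11 mRNA measured by qRT-PCR, normalized to ACTB, GAPDH, POLR2A; bidirectional fit versus DMSO.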
# [4] = read-out: Cytochrome P450 3A4 (Homo sapiens) (UniProt P08684); assay: LTEA_HepaRG_CYP3A4: Life Technologies and Expression Analysis (LTEA) Assay for CYP3A4 using HepaRG (AID 2283487)
# How it was run: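 HepaRG, 48 h exposure, 8-pt CRC from 100 uM (half-log), 0.5% DMSO, duplicates; serum-free induction medium. Readout: CYP3A4 mRNA, qRT-PCR, ACTB/GAPDH/POLR2A normalization. Bidirectional fit vs DMSO.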
# [5] = read-out: DNA damage-inducible transcript 3 (DDIT3), DDIT3 (gene 1649); assay: LTEA_HepaRG_DDIT3: Life Technologies and Expression Analysis (LTEA) Assay for DNA damage-inducible transcript 3 (DDIT3) using HepaRG (AID 2283488)
# How it was run: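 DDIT3 transcript was quantified by qRT-PCR with ACTB/GAPDH/POLR2A normalization after 48 h chemical treatment of differentiated HepaRG cells in 0.5% DMSO. Dosing was eight-point, half-log, top 100 uM, duplicate wells. Curves fitted bidirectionally versus DMSO.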
# [6] = read-out: Pro-epidermal growth factor (Homo sapiens) (UniProt P01133); assay: LTEA_HepaRG_EGF: Life Technologies and Expression Analysis (LTEA) Assay for Epidermal growth factor (EGF) using HepaRG (AID 2283489)
# How it was run: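 Differentiated human HepaRG cells, plated 48 h then switched to serum-free induction medium, were exposed for 48 h to test chemicals (8-point half-log series, top 100 uM, 0.5% DMSO). EGF mRNA was quantified by qRT-PCR, normalized to ACTB, GAPDH, POLR2A.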
# [7] = read-out: Early growth response protein 1 (EGR1) transcription factor, EGR1 (gene 1958); assay: LTEA_HepaRG_EGR1: Life Technologies and Expression Analysis (LTEA) Assay for Early growth response protein 1 (EGR1) transcription factor using HepaRG (AID 2283490)
# How it was run: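 EGR1 transcript levels quantified by qRT-PCR (Fluidigm arrays) against three housekeeping genes after 48 h chemical exposure of HepaRG cells. Eight-point half-log series topping at 100 uM, 0.5% DMSO vehicle, analyzed for gain or loss.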
# [8] = read-out: Ezrin (EZR), EZR (gene 7430); assay: LTEA_HepaRG_EZR: Life Technologies and Expression Analysis (LTEA) Assay for Ezrin (EZR) using HepaRG (AID 2283491)
# How it was run: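 Read-out is EZR transcript level by qRT-PCR, normalized to three housekeeping genes and fitted bidirectionally against the DMSO control. Human HepaRG cells received test chemicals for 48 h at eight half-log concentrations up to 100 uM in 0.5% DMSO.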
# [9] = read-out: Cytochrome P450 3A7 (Homo sapiens) (UniProt P24462); assay: LTEA_HepaRG_CYP3A7: Life Technologies and Expression Analysis (LTEA) Assay for CYP3A7 using HepaRG (AID 2283492)
# How it was run: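 HepaRG cells plated 48 h, then dosed in serum-free induction medium for 48 h at 8 concentrations (top 100 uM, half-log steps, 0.5% DMSO). CYP3A7 mRNA by qRT-PCR, normalised to ACTB/GAPDH/POLR2A; bidirectional fit versus DMSO.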
# [10] = read-out: CYP3A5 (gene 1577); assay: LTEA_HepaRG_CYP3A5: Life Technologies and Expression Analysis (LTEA) Assay for CYP3A5 using HepaRG (AID 2283493)
# How it was run: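 mRNA levels were quantified by qRT-PCR on Fluidigm arrays and normalized to three housekeeping genes. Differentiated HepaRG cells received 48 h exposure (top 100 uM, half-log steps, 0.5% DMSO vehicle, duplicate); bidirectional fitting versus DMSO.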
# [11] = read-out: Fatty Acid-Binding Protein 1 (FABP1), FABP1 (gene 2168); assay: LTEA_HepaRG_FABP1: Life Technologies and Expression Analysis (LTEA) Assay for Fatty Acid-Binding Protein 1 (FABP1) using HepaRG (AID 2283494)
# How it was run: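 FABP1 expression by TaqMan qRT-PCR, normalised to three housekeeping genes, in HepaRG cells after 48 h chemical treatment. Eight-point half-log series topping at 100 uM in 0.5% DMSO, duplicates; gain or loss fitted relative to vehicle.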
# [12] = read-out: Cytochrome P450 7A1 (Homo sapiens) (UniProt P22680); assay: LTEA_HepaRG_CYP7A1: Life Technologies and Expression Analysis (LTEA) Assay for Cytochrome P450 7A1 (CYP7A1) using HepaRG (AID 2283496)
# How it was run: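 HepaRG, 48 h exposure, 8-pt half-log series from 100 uM, 0.5% DMSO vehicle, duplicates. Readout: TaqMan qRT-PCR mRNA vs three housekeeping genes; bidirectional curve fit against DMSO baseline.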
# [13] = read-out: Glutathione S-Transferase (GSTA2), GSTA2 (gene 2939); assay: LTEA_HepaRG_GSTA2: Life Technologies and Expression Analysis (LTEA) Assay for Glutathione S-Transferase (GSTA2) using HepaRG (AID 2283497)
# How it was run: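 GSTA2 transcript levels came from Fluidigm TaqMan qRT-PCR normalized to three housekeeping genes, fitted in both directions against DMSO. HepaRG cultures received chemicals for 48 h in serum-free induction medium (0.5% DMSO), 8 half-log concentrations up to 100 uM, duplicate.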
# [14] = read-out: Glutamate-cysteine ligase catalytic (GCLC), GCLC (gene 2729); assay: LTEA_HepaRG_GCLC: Life Technologies and Expression Analysis (LTEA) Assay for Glutamate-cysteine ligase catalytic (GCLC) using HepaRG (AID 2283498)
# How it was run: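 Expression by TaqMan qRT-PCR, normalized to three housekeeping genes (ACTB, GAPDH, POLR2A), with up- or down-regulation fitted against DMSO. HepaRG cells dosed in duplicate for 48 h with 8 half-log concentrations up to 100 uM, vehicle 0.5% DMSO.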
# [15] = read-out: growth arrest and DNA damage 45 (GADD45G), GADD45G (gene 10912); assay: LTEA_HepaRG_GADD45G: Life Technologies and Expression Analysis (LTEA) Assay for growth arrest and DNA damage 45 (GADD45G) using HepaRG (AID 2283499)
# How it was run: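 Differentiated human HepaRG cells in serum-free induction medium were exposed for 48 h to 8 half-log concentrations up to 100 uM in 0.5% DMSO, in duplicate. GADD45G mRNA was measured by TaqMan qRT-PCR, normalised to ACTB, GAPDH and POLR2A, and fitted bidirectionally against DMSO.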
# [16] = read-out: Glutamate-cysteine ligase regulatory (GCLM), GCLM (gene 2730); assay: LTEA_HepaRG_GCLM: Life Technologies and Expression Analysis (LTEA) Assay for Glutamate-cysteine ligase regulatory (GCLM) using HepaRG (AID 2283500)
# How it was run: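 GCLM expression quantified by qRT-PCR, normalized to three housekeeping genes, after 48 h chemical treatment of HepaRG cells in duplicate at 8 concentrations (top 100 uM, half-log steps, 0.5% DMSO). Changes fitted both directions against vehicle.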
# [17] = read-out: Glutathione S-transferase M3 (GSTM3), GSTM3 (gene 2947); assay: LTEA_HepaRG_GSTM3: Life Technologies and Expression Analysis (LTEA) Assay for Glutathione S-transferase M3 (GSTM3) using HepaRG (AID 2283501)
# How it was run: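 Differentiated HepaRG cells in serum-free induction medium were exposed in duplicate for 48 h to 8 half-log concentrations up to 100 uM in 0.5% DMSO. GSTM3 mRNA was measured by TaqMan qRT-PCR, normalized to ACTB/GAPDH/POLR2A, and fitted bidirectionally versus DMSO.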
# [18] = read-out: Heat shock 70 kDa protein 1 (HSPA1A), gene 3303; assay: LTEA_HepaRG_HSPA1A: Life Technologies and Expression Analysis (LTEA) Assay for Heat shock 70 kDa protein 1 (HSPA1A) using HepaRG (AID 2283502)
# How it was run: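 HSPA1A expression measured by qRT-PCR with ACTB/GAPDH/POLR2A normalization; curves fitted in both directions relative to DMSO vehicle. Exposure: 48 h in HepaRG cells, duplicate 8-point half-log series from 100 uM, 0.5% DMSO, serum-free induction medium.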
# [19] = read-out: Hypoxia-inducible factor 1-alpha (Homo sapiens) (UniProt Q16665); assay: LTEA_HepaRG_HIF1A: Life Technologies and Expression Analysis (LTEA) Assay for Hypoxia-inducible factor 1 (HIF1A) Trancription factor using HepaRG (AID 2283503)
# How it was run: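 HIF1A transcript level read by qRT-PCR (ACTB, GAPDH, POLR2A normalization) after 48 h chemical exposure of HepaRG cultures. Eight half-log concentrations, top 100 uM, 0.5% DMSO vehicle, duplicates; bidirectional curve fit against DMSO baseline.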
# Cytochrome P450 3A7 (Homo sapiens), sequence (P24462 whole entry, looked up): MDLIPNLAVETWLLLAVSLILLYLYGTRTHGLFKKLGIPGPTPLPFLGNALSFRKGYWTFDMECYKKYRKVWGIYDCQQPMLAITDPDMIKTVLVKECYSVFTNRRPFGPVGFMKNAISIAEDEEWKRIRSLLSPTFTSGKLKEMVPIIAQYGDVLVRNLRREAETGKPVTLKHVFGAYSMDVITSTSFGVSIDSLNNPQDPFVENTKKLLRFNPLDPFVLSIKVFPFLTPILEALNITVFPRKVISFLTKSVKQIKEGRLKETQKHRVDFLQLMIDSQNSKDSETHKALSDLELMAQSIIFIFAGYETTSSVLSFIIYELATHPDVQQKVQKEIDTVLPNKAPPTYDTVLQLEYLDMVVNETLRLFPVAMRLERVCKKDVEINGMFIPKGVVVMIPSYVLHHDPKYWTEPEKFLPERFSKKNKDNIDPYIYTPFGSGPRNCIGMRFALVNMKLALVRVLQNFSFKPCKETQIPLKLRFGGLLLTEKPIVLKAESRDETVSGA
# Cytochrome P450 3A4 (Homo sapiens), sequence (P08684 whole entry, looked up): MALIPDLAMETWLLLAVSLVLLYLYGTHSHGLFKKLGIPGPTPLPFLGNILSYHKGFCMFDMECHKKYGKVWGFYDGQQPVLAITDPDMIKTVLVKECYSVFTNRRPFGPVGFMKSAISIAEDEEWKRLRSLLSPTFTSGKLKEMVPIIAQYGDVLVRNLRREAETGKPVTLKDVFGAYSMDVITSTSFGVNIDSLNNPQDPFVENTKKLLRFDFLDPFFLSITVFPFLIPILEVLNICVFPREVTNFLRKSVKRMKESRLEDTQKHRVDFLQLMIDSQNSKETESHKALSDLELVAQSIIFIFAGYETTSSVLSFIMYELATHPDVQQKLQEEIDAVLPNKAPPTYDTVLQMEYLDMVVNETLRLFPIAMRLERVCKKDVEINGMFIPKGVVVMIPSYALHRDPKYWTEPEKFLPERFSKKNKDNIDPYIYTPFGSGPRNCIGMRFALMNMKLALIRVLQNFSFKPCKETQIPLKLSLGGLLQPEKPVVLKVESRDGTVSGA
# Hypoxia-inducible factor 1-alpha (Homo sapiens), sequence (Q16665 whole entry, looked up): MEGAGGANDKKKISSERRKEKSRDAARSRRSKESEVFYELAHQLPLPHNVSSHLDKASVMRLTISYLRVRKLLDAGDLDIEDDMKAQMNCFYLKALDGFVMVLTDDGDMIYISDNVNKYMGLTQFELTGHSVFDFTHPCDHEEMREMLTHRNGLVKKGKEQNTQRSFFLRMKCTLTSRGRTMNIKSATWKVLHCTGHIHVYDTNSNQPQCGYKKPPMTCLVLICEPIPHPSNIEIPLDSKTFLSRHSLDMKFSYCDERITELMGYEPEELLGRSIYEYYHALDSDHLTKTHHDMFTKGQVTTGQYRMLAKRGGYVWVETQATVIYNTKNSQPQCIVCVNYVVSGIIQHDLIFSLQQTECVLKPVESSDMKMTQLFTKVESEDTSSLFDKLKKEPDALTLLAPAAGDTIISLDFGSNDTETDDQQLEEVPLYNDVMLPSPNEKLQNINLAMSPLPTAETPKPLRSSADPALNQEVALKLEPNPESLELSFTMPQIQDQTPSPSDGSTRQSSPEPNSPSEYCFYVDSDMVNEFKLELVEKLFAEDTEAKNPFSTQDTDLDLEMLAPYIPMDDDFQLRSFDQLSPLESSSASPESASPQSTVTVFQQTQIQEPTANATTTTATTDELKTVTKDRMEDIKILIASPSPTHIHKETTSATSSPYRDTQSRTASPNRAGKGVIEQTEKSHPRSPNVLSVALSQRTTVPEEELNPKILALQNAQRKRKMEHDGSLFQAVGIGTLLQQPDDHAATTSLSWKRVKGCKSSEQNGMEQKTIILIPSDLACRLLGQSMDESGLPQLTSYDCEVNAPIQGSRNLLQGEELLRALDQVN
smiles,measurement,setting,value
O=[N+]([O-])c1cc(C(F)(F)F)c(Cl)c([N+](=O)[O-])c1Nc1ncc(C(F)(F)F)cc1Cl,AC50,[1],17.8 µM (active)
same,AC50,[2],13.1 µM (active)
same,AC50,[3],27.6 µM (active)
same,AC50,[4],30.2 µM (active)
same,outcome,[5],inactive
same,outcome,[6],inactive
same,AC50,[7],90.7 µM (active)
same,outcome,[8],inactive
same,AC50,[9],23.1 µM (active)
same,AC50,[10],66.7 µM (active)
same,AC50,[11],16.4 µM (active)
same,AC50,[12],23 µM (active)
same,AC50,[13],24.9 µM (active)
same,AC50,[14],69.3 µM (active)
same,outcome,[15],inactive
same,outcome,[16],inactive
same,outcome,[17],inactive
same,outcome,[18],inactive
same,AC50,[19],31.9 µM (active)
C#CC(C)(C)NC(=O)c1cc(Cl)cc(Cl)c1,outcome,[1],inactive
same,AC50,[2],26.1 µM (active)
same,outcome,[3],inactive
same,AC50,[4],5.13 µM (active)
same,outcome,[5],inactive
same,outcome,[6],inactive
same,outcome,[7],inactive
same,outcome,[8],inactive
same,AC50,[9],4.98 µM (active)
same,outcome,[10],inactive
same,outcome,[11],inactive
same,outcome,[12],inactive
same,outcome,[13],inactive
same,outcome,[14],inactive
same,outcome,[15],inactive
same,outcome,[16],inactive
same,outcome,[17],inactive
same,outcome,[18],inactive
same,outcome,[19],inactive
CN(C)[C@@H]1C(=O)C(C(N)=O)=C(O)[C@@]2(O)C(=O)C3=C(O)c4c(O)cccc4[C@@](C)(O)[C@H]3[C@H](O)[C@@H]12,outcome,[1],inactive
same,AC50,[2],50 µM (active)
same,outcome,[2],inactive
same,AC50,[3],38.6 µM (active)
same,outcome,[3],inactive
same,outcome,[4],inactive
same,outcome,[5],inactive
same,outcome,[6],inactive
same,outcome,[7],inactive
same,outcome,[8],inactive
same,outcome,[9],inactive
same,outcome,[10],inactive
same,outcome,[11],inactive
same,outcome,[12],inactive
same,outcome,[13],inactive
same,outcome,[14],inactive
same,outcome,[15],inactive
same,outcome,[16],inactive
same,outcome,[17],inactive
same,outcome,[18],inactive
